Source: PubChem (Broad Institute)
Hits are enriched below; roughly 3.3% of the tested compounds scored in any of these assays.
SIRT5 inh: sirtuin-5 (human) deacylase inhibition | Q9NXA8 | inhibition, % at 15 µM | 330,000 tested, 1.1% active | Purified SirT5, succinyl-peptide AMC, trypsin-coupled fluorescence; in the data active means inhibition above about 15%
INS-1E GSIS act: primary screen for activators of insulin secretion dependent on glucose, INS-1E cells, GLuc reporter luminescence. 370,000 tested, 0.61% active. INS-1E GLuc reporter insulin secretion, 2-3 h. activation, % at 16.6 µM;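 active means lowest replicate activation of at least 40%, so every replicate reaches that level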;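 further: 0% = median of neutral control wells and 100% = median of IBMX positive control wells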
FGF22 binding: binders of recombinant human FGF22 by thermal shift | Q9HCT0 | SYPRO orange fluorescence; percent of sucrose octasulfate shift, DMSO zero | activity (Tm shift, normalised), % at 9.99 µM | 340,000 tested, 1.5% active;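 active means mean Tm shift, scaled 0 neutral to 100 positive control, at about 1.3% or above, every replicate too, limit read from the data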
ERAP1 HTS inh: ERAP1 (human) enzyme inhibition; Q9NZ08; recombinant ERAP1, Leu-AMC fluorescence, 60 min; inhibition, % at 10.7 µM; 340,000 tested, 0.15% active;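 active means mean replicate inhibition of at least 30%, or all replicates individually reaching that 30% level; inactive means mean below 30% and not every replicate reaching it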;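 further: 0% = neutral control wells and 100% = L-leucinethiol positive control wells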
Target sequence (Q9NZ08 whole entry, looked up): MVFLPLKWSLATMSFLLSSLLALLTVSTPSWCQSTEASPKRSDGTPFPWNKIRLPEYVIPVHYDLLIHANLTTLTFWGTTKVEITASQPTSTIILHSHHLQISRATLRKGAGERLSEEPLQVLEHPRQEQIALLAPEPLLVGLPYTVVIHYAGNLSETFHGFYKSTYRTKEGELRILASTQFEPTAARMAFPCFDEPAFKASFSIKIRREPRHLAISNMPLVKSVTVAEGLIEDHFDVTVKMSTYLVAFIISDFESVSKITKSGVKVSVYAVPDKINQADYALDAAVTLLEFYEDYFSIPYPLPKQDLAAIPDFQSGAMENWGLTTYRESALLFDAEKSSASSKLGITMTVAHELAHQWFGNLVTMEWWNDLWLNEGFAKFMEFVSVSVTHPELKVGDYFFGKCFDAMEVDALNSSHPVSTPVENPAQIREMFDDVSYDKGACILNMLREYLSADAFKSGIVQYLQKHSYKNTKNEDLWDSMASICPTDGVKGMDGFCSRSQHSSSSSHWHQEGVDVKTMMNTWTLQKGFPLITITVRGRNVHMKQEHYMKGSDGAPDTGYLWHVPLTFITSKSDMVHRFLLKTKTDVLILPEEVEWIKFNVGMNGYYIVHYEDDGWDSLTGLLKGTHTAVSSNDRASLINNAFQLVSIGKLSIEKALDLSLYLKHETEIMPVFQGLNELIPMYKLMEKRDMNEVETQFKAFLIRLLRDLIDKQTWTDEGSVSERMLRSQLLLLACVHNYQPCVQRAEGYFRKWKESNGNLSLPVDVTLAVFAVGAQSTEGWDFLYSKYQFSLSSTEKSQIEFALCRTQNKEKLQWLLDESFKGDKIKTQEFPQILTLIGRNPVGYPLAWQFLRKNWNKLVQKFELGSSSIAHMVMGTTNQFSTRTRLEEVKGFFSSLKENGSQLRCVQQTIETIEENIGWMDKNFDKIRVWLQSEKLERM
CASP6 VEID inh: inhibitors of human caspase-6; P55212; purified caspase-6, Z-VEID-R110 cleavage fluorescence; inhibition, % at 12.5 µM; 350,000 tested, 0.53% active; AID 686996;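 active means mean inhibition across replicates at least about 35%, with every replicate also reaching that limit, limit read from the data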;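 further: 0% = median of neutral control wells and 100% = no fluorescence left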
The depositor's hits bear a star; ! = repeats disagree.

How did C[C@@H]1CCCCO[C@H](CN(C)C)[C@H](C)CN([C@@H](C)CO)C(=O)c2cc(NC(=O)NC3CCCCC3)ccc2O1 do in these assays?
INS-1E GSIS act: -5.8

How did CC(C)(C)N(Cc1ccccc1)C(=O)c1cccs1 do in these assays?
SIRT5 inh: -1.4; FGF22 binding: -0.1; ERAP1 HTS inh: 0.6; CASP6 VEID inh: 0.6

How did CS(=O)(=O)N1CCCCN2[C@H](CO)[C@@H](c3ccc(Br)cc3)[C@H]2C1 do in these assays?
SIRT5 inh: 8.3; INS-1E GSIS act: 3.7; FGF22 binding: 0.4; ERAP1 HTS inh: 3.7; CASP6 VEID inh: 0.5

What do the screens show for `O=C(C[C@H]1CC[C@@H]2[C@H](COC[C@H](O)CN2Cc2ccc(Oc3ccccc3)cc2)O1)Nc1nccs1`?
SIRT5 inh: 1.8; INS-1E GSIS act: -1.3; FGF22 binding: -0.3; ERAP1 HTS inh: 0.0; CASP6 VEID inh: -1.4

How did C[C@@H]1CN([C@H](C)CO)S(=O)(=O)c2ccc(-c3cccc(C#N)c3)cc2O[C@@H]1CN(C)C(=O)C1CC1 do in these assays?
SIRT5 inh: -2.7; INS-1E GSIS act: -4.6; FGF22 binding: -0.1; ERAP1 HTS inh: -1.7; CASP6 VEID inh: -1.9

What do the screens show for `CO[C@@]1(NC(=O)CSCC#N)C(=O)N2C(C(=O)O)=C(CSc3nnnn3C)CS[C@@H]21`?
SIRT5 inh: 0.9; FGF22 binding: 1.5*; ERAP1 HTS inh: -2.5

How did CC1=C(C(=O)N2CCOCC2)C(c2ccc(OC(F)F)cc2)NC(=S)N1c1ccccc1 (centres undefined) do in these assays?
SIRT5 inh: -1.2; INS-1E GSIS act: -2.9; FGF22 binding: 43.2*; ERAP1 HTS inh: 0.5; CASP6 VEID inh: -2.4

How did C=CCN1C(=O)/C(=C2/Sc3ccc(OC)cc3N2C)SC1=NCc1ccccc1 do in these assays?
SIRT5 inh: -0.6; INS-1E GSIS act: 15.1; FGF22 binding: 0.6; ERAP1 HTS inh: -0.4; CASP6 VEID inh: -2.0

What do the screens show for `Cc1ccc(S(=O)(=O)Oc2ccccc2-c2ccccc2)cc1`?
FGF22 binding: 43.2*; ERAP1 HTS inh: 2.3; CASP6 VEID inh: -0.5

What do the screens show for `CC(NC(=O)C1CCCN1S(=O)(=O)c1ccc2c(c1)n(C)c(=O)c(=O)n2C)c1ccccc1` (centres undefined)?
SIRT5 inh: -0.3; INS-1E GSIS act: 54.0*; FGF22 binding: 0.2; ERAP1 HTS inh: -2.2; CASP6 VEID inh: 2.6

Results for COc1ccc(NC(=O)Cc2c(C)n(C(=O)c3ccc(Cl)cc3)c3ccc(OC)cc23)cc1 ?
INS-1E GSIS act: -7.4

Results for CCOC(=O)c1c[nH]c2nc(C)ccc2c1=O ?
SIRT5 inh: -6.4; INS-1E GSIS act: 16.0; FGF22 binding: 43.1*; ERAP1 HTS inh: -0.4; CASP6 VEID inh: 10.6

How did Cc1cnc(C2OCCO2)c2cccc(N)c12 do in these assays?
SIRT5 inh: -2.6; FGF22 binding: -0.3; ERAP1 HTS inh: -3.3; CASP6 VEID inh: 59.8*

What do the screens show for `CCCCCCCCCC[n+]1cccc2c3ccccc3ccc21`?
SIRT5 inh: -26.6; INS-1E GSIS act: 97.0*; FGF22 binding: 0.0; ERAP1 HTS inh: -63.9; CASP6 VEID inh: 31.4

Results for CN1C(=O)c2cc(NC(=O)NC3CCCC3)ccc2OC[C@@H]2O[C@H](CC(=O)O)CC[C@H]21 ?
SIRT5 inh: 7.8; INS-1E GSIS act: -2.1; FGF22 binding: -0.2; ERAP1 HTS inh: -2.0; CASP6 VEID inh: -3.0

Results for CN1C(=O)C(O)(c2sc(N)nc2-c2ccccc2)c2ccccc21 (centres undefined) ?
SIRT5 inh: 21.2*; INS-1E GSIS act: -9.3; ERAP1 HTS inh: -1.7; CASP6 VEID inh: 0.1

How did O=C(Nc1cccnc1)c1ccc(-c2ccc(Cl)cc2)o1 do in these assays?
SIRT5 inh: -1.9; INS-1E GSIS act: 4.5; FGF22 binding: 0.2; ERAP1 HTS inh: -1.1

How did CNc1nc(Cl)nc2ncn(C)c12 do in these assays?
SIRT5 inh: 15.8*; INS-1E GSIS act: -5.3; FGF22 binding: 0.1; ERAP1 HTS inh: -5.9; CASP6 VEID inh: -1.1

What do the screens show for `Cc1cc(C(=O)NCC2CCCCC2)ccc1[N+](=O)[O-]`?
SIRT5 inh: 22.0*; INS-1E GSIS act: -16.0; FGF22 binding: 42.2; ERAP1 HTS inh: -3.4; CASP6 VEID inh: -1.7

What do the screens show for `O=C(CCSc1ccc(Br)cc1)Nc1cccnc1`?
SIRT5 inh: 9.5; INS-1E GSIS act: 10.7; FGF22 binding: 43.5*; ERAP1 HTS inh: 1.7; CASP6 VEID inh: -1.3

How did CC(CCc1ccccc1)NC(=O)Cn1cccc1C(=O)c1ccccc1 (centres undefined) do in these assays?
SIRT5 inh: -1.1; INS-1E GSIS act: -20.7; FGF22 binding: -0.1; ERAP1 HTS inh: 0.8; CASP6 VEID inh: 1.9

Results for CCNC(=O)CCSc1nnc(-c2ccncc2)o1 ?
SIRT5 inh: 20.2*; INS-1E GSIS act: 0.8; FGF22 binding: 0.2; ERAP1 HTS inh: 5.9; CASP6 VEID inh: 2.0

Results for COc1ccc(S(=O)(=O)Nc2ccc3c(c2)[C@@H]2C[C@@H](CC(=O)N(C)C)O[C@@H](CO)[C@@H]2O3)cc1 ?
SIRT5 inh: -1.8; INS-1E GSIS act: 12.2; FGF22 binding: -0.2; ERAP1 HTS inh: 0.0; CASP6 VEID inh: -0.4

What do the screens show for `COC(=O)c1cn(C[C@H](Cc2ccccc2)NC(=O)Nc2ccccc2)nn1`?
SIRT5 inh: 0.8; FGF22 binding: -0.1; ERAP1 HTS inh: -0.8; CASP6 VEID inh: 1.0

Results for CCN(CC)C(=S)SCC(=O)Nc1ccc(S(N)(=O)=O)cc1 ?
SIRT5 inh: -0.4; INS-1E GSIS act: 3.1; FGF22 binding: 43.4*; ERAP1 HTS inh: 1.2; CASP6 VEID inh: 1.9

How did C[C@@H]1CN([C@H](C)CO)C(=O)c2cc(NC(=O)c3ccccc3)ccc2O[C@@H](C)CCCCO[C@@H]1CN(C)C(=O)c1ccccc1 do in these assays?
INS-1E GSIS act: -9.3; FGF22 binding: 1.4*

How did C[C@@H]1CCCCO[C@H](CN(C)C(=O)c2ccccc2)[C@H](C)CN([C@@H](C)CO)C(=O)c2cc(NC(=O)Nc3ccc(F)cc3)ccc2O1 do in these assays?
SIRT5 inh: 4.8; FGF22 binding: 1.3*; ERAP1 HTS inh: -4.2; CASP6 VEID inh: -0.7

Results for O=C(Nc1cccc(C(F)(F)F)c1)Nn1cnnc1 ?
SIRT5 inh: -5.1; INS-1E GSIS act: 2.4; FGF22 binding: 0.1; ERAP1 HTS inh: -3.3; CASP6 VEID inh: -1.1

Results for CC(C)C#Cc1ccc2c(c1)O[C@H](CN(C)Cc1ccccc1)[C@@H](C)CN([C@H](C)CO)S2(=O)=O ?
SIRT5 inh: 1.0; INS-1E GSIS act: -10.6; FGF22 binding: -0.1; ERAP1 HTS inh: 5.2; CASP6 VEID inh: 0.0
